Only some compounds are listed: those with a hit (about 5.3% of all), similar ones and a draw of the others.
Mot1-301 SUMO: blocks SUMOylation pathway, rescuing yeast Mot1-301 growth; S. cerevisiae Mot1-301 growth rescue, ATP luminescence, 38.5C; percent above DMSO median, 100 means doubled; growth rescue, % at 18.8 µM; hit rate 1% among 320,000;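 active means every valid replicate shows activation above 250% relative to neutral control wells; inactive means the rest, any valid replicate at or below 250%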;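 further: OY570 slx delta 5 strain wells were the positive control but not used for scaling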
HIF activator: HIF pathway transcriptional activation | activation, % at 7.5 µM (by protocol) | hit rate 0.32% among 300,000 | U2OS HRE-luciferase reporter, luminescence; normalized: DMSO 0%, desferrioxamine 100%;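 active means mean activation of at least 10% of the iron chelator positive control signal, with at least half of replicates also reaching 10%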
M18AAP inhibitor: blocks P. falciparum M18 aspartyl aminopeptidase. recombinant PfM18AAP, H-Glu-NHMec fluorogenic cleavage. inhibition, % at 7.35 µM. hit rate 1.2% among 290,000;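 active means inhibition above the campaign mean inhibition over all tested compounds plus 3 SD, cut at about 28% in these data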;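 further: 0% = plate median of test compound wells and 100% = 2 mM ZnCl2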
ALR inh: inhibitors of human sulfhydryl oxidase ALR | P55789 | purified ALR, DTT oxidation, H2O2 HRP-luminol luminescence | inhibition, % (test concentration not listed) | hit rate 3.8% among 290,000;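 active means mean replicate inhibition above about 79%, with every replicate also reaching it, limit read from the data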
Target sequence (P55789 whole entry, looked up): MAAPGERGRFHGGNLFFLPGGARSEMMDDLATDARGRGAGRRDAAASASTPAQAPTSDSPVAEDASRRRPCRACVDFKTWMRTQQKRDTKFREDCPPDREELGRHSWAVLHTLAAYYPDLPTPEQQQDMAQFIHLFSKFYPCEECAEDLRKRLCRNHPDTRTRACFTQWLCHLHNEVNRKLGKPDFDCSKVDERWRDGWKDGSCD
Active calls of the source: *; . = not tested or not shown.

SMILES	Mot1-301 SUMO	HIF activator	M18AAP inhibitor	ALR inh
COc1ccc(N2CCN(C(=O)c3ccc(C)cc3Cl)CC2)cc1	18	0	-1	92*
CC(=O)N1CCN(C(=O)CCNS(=O)(=O)c2ccccc2)CC1	-8	.	.	-6
COc1ccc([N+](=O)[O-])cc1-c1[nH]c(-c2ccc(C(=O)O)cc2)nc1-c1ccccc1	28	0	-1	98*
COc1cccc(C2c3[nH]c4ccccc4c3C[C@H]3C(=O)N(c4ccccc4C(=O)N4CCC[C@H]4C(=O)O)C(=O)N23)c1 (some centres not stated)	-24	0	0	98*
Clc1ccc(CO/N=C2\CCCc3nonc32)c(Cl)c1	8	0	3	-3
O=C(O)CS(=O)CC(=O)Nc1cccc(C(F)(F)F)c1 (configuration not stated)	5	0	6	99*
Cc1cccc(N2CCN(c3ccc(N4C(=O)CCCC4=O)cc3[N+](=O)[O-])CC2C)c1 (configuration not stated)	415*	79*	1	41
COc1ccc(-c2nc3ncccc3n2O)cc1	1	0	14	.
CCC(CC)C(=O)N1CCN(c2ccccc2)CC1	27	0	1	98*
Cc1ccc(C)c(-c2cc(C(=O)Nc3cccc(C(=O)O)c3)c3ccccc3n2)c1	-20	39*	4	9
COc1ccc(Nc2nc(-c3ccccc3)nc3ccccc23)cc1	-2	1	-5	2
CCCCOC(=O)n1c(=O)oc2cc(S(=O)(=O)N3CCCCC3)ccc21	53	55*	-5	5
N#C/C(=C\c1ccc(/C=C(/C#N)c2nn(CCO)c(N)c2C#N)cc1)c1nn(CCO)c(N)c1C#N	8	155*	-5	-1
Cc1ccc(CC(=O)NCc2ccc3c(c2)OCO3)cc1	.	0	0	0
CC(C)(C)c1ccc(N2C(=O)CSC2c2cccnc2)cc1 (configuration not stated)	111	0	-1	.
CC(=O)N1CCC(=NNc2nc3ccccc3[nH]2)CC1	62	22*	25	100*
CC(=O)c1ccc(NC(=O)C[n+]2ccc(N(C)C)cc2)cc1	-5	0	1	-16
CC1=C(C)/C(=N\OC(=O)/C=C/c2ccccc2)C=CC1=O	248	0	-1	87*
Cc1ccc(C2C3CSCC=C3C(C#N)=C(N)C2(C#N)C#N)cc1 (configuration not stated)	6	0	9	93*
CCc1nccn1CCC(=O)N1CCCC(Nc2ccc(C(C)C)cc2)C1 (configuration not stated)	-9	0	-11	69
Cc1ccc(NC(=O)COC(=O)CN2CSCC2=O)cc1C	7	-1	11	98*
COC(=O)C1CCN(C(=O)c2oc3c(Cl)cc(C)cc3c2C)CC1	-16	3	-6	0
N#CC(C#N)=C1CCc2ccccc2N1	-16	0	0	.
O=C(CCCn1cncn1)N1CCCC(Nc2ccc(F)cc2)C1 (configuration not stated)	-13	0	5	98*
CCOc1cc(CNc2ccccc2)cc(Br)c1OCc1ccc(F)cc1	4	0	1	-29
SMILES	Mot1-301 SUMO	HIF activator	M18AAP inhibitor	ALR inh
CCc1nnc(N/N=C/c2c(C)[nH]c3ccccc23)n1N	-17	.	54*	99*
CCOC(=O)Cc1c(C)nc2c(-c3ccc(Cl)cc3)c[nH]n2c1=O	-16	-1	8	98*
[O-][n+]1c2c(c3c4non(O)c4ccc31)CCCC2	-13	0	20	94*
O=C(Nc1ccc(O)cc1)c1cc(S(=O)(=O)N2CCCC2)ccc1Cl	-11	0	3	99*
CC(=O)c1c(C)[nH]c(C(=O)OCC(=O)N2CCc3ccccc3C2)c1C	-6	.	.	-2
S=C(NCCCN1CCOCC1)Nc1ccc(Nc2ccccc2)cc1	8	0	3	99*
COc1ccc(CNC(=O)CN(C)S(=O)(=O)c2ccc(Cl)cc2)cc1	339*	0	-1	-5
Cc1ccc(S(=O)(=O)Nc2ccccc2-c2ccccc2NS(=O)(=O)c2ccc(C)cc2)cc1	14	0	7	2
CC/C(=N\NC(=O)c1ccc(-c2ccccc2)cc1)C12CC3CC(CC(C3)C1)C2	60	-14	7	98*
COc1cc2c(cc1OC)CN(c1ccc([N+](=O)[O-])cc1C#N)CC2	-10	0	-5	87*
COC(=O)c1ccc(OC(=O)c2ccccn2)cc1	0	-1	1	96*
CCOC(=O)c1nnn2c1nc(SCC(C)=O)c1ccccc12	2	0	-10	88*
CC(=O)Nc1cccc(C(=O)/C=C/c2ccc(/C=C/C(=O)c3cccc(NC(C)=O)c3)cc2)c1	-25	3	-2	-3
CCOC(=O)c1c(C)n(-c2ccc(C)cc2)c2ccc(OCC(O)CN3CCN(C)CC3)cc12 (configuration not stated)	.	.	-3	.
COc1ccc(CC(=O)N2CCCC2)c(OC)c1	159	0	8	0
COc1ccc(C(C(=O)NC2CCCCC2)N(C(=O)c2ccco2)c2ccccc2C(C)=O)cc1OC (configuration not stated)	230	0	-6	-1
CN1CCN(S(=O)(=O)c2cccc(C(=O)NC3(C)CCS(=O)(=O)C3)c2)CC1 (configuration not stated)	22	.	.	-12
O=C(O)c1ccccc1C(=O)Nc1ccc(Oc2cccc3ccccc23)cc1	.	-4	-2	.
OC(COC1CCCCC1)CN1CCN(c2ccccc2)CC1 (configuration not stated)	10	0	0	92*
C#CCOCCOCCOCCNc1nc(OC)nc(N2CCN(C(=O)[C@H](CCC(=O)O)n3cc(C(N)CO)nn3)CC2)n1 (some centres not stated)	-7	.	.	1
CC(C)c1ccc(C2c3[nH]c4ccccc4c3C[C@H]3C(=O)N(c4ccccc4C(=O)N4CCC[C@@H]4C(=O)O)C(=O)N23)cc1 (some centres not stated)	3	0	1	98*
COc1ccc(C2SCC(=O)N2c2ccc(F)cc2)cc1 (configuration not stated)	255	-2	-5	99*
C/C(=N/NC(=O)CNC(=O)c1ccncc1)c1ccco1	-14	0	-17	9
C/C(=N/NS(=O)(=O)c1ccc(CC(C)C)cc1)c1ccncc1	143	0	19	-46
CCOC(=O)N1CCC(NC(=O)c2ccc3c(c2)sc2nc(-c4cccc(OC)c4)cn23)CC1	.	6	30*	.
SMILES	Mot1-301 SUMO	HIF activator	M18AAP inhibitor	ALR inh
O=C(CCCOc1ccccc1)Nc1cccc(S(=O)(=O)N2CCOCC2)c1	-13	.	.	-7
COc1ccc(-c2nc3ncccn3c2Nc2ccc3c(c2)OCCO3)cc1	.	2	-2	.
Cc1cc(C(=O)NNc2ccc(C)c(C)c2)no1	236	0	16	99*
COC(=O)CSc1nnc(Cc2ccccc2)n1-c1ccc(C)cc1	-21	2	7	-2
C=CCc1ccc(OC)c(OC)c1	864*	0	0	-4
Cc1sc2nc(CSCC(=O)Nc3ccccc3C#N)[nH]c(=O)c2c1C	2	0	12	98*
CC1(C)COC(c2coc3ccccc3c2=O)OC1	-11	1	-10	-1
CCc1nnc(NC(=O)CSc2ccc(-c3nc4ccccc4[nH]3)cn2)s1	-9	.	2	-3
O=C1SC(Cc2ccccc2)C(=O)N1c1ccccc1 (configuration not stated)	-13	-1	-3	.
NC(=O)c1c(NC(=O)c2ccccc2Cl)sc2c1CCC2	10	3	3	91*
CC1=NN2C(=N)/C(=C\c3cc(C)n(Cc4ccccc4)c3C)C(=O)N=C2S1	-43	55*	-1	97*
CCOc1ccc(C(c2c(O)nc(SC)n(C)c2=O)c2c(O)nc(SC)n(C)c2=O)cc1	.	0	-6	98*

Screening data as filed in PubChem BioAssay.
